Peg3 prom inh-1: inhibitors of Peg3 promoter. inhibition, % at 20 µM. 360,000 compounds, 1.7% hits. HeLa PEG-Prom luciferase reporter, luminescence, overnight;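 active means inhibition of at least 50% at 20 µM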
Shn3 3UTR inh: inhibitors of Schnurri-3 3'UTR reporter in osteoblasts; Clone20 osteoblast Shn3 3'UTR firefly luciferase, 24 h; inhibition, % at 12.5 µM; 360,000 compounds, 0.52% hits; AID 588674;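 active means mean inhibition of at least 75% with every replicate also reaching 75%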;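 further: 0% = median of neutral control wells and 100% = pilot-screen positive control compound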
CF NFkB inh: blocks PAF-induced NF-kB reporter in cystic fibrosis cells. KKLEB NF-kB-GFP reporter, GFP fluorescence overnight. inhibition, % at 5 µM. 360,000 compounds, 0.86% hits. AID 588850;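 active means at least 50% inhibition at 5 µM, scaled per plate between neutral and stimulator controls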;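 further: PAF is a Pseudomonas aeruginosa culture filtrate used as stimulus; plate controls were PAF-stimulated DMSO wells for no effect and unstimulated DMSO wells for full effect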
HIF-2a block: blocks HIF-2a reporter activity. inhibition, % at 18.8 µM. 786-0 RCC cells HIF-2a reporter, luciferase luminescence, overnight. 360,000 compounds, 0.72% hits;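 active means inhibition of the luminescence signal of 40% or more relative to plate controls, in a single-dose primary screen at 18.75 µM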
MITF TRPM1 inh: MITF TRPM1 promoter inhibition in SK-MEL-5 cells | inhibition, % at 12.5 µM | SK-MEL-5 TRPM1 promoter luciferase, 24 h | 330,000 compounds, 0.83% hits;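 active means mean inhibition across replicates of 60% or more, whatever share of single replicates reaches that level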
KKLEB tox: counter-screen for CF NF-kB inhibitors: cytotoxicity; AID 602141; 360,000 compounds, 0.36% hits; activity change (cytotoxicity), % at 5 µM; KKLEB CF airway cells viability, ATPlite luminescence, overnight; stronger effect = lower value; cells stimulated with P. aeruginosa culture filtrate;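 active means corrected activity change at or below -50% at 5 µM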
Peg3 prom inh-2: Peg3 promoter inhibition confirmation | inhibition, % at 20 µM | HeLa PEG-Prom luciferase reporter, luminescence, overnight | 1,300 compounds, 84% hits | shares compounds with Peg3 prom inh-1;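 active means at 20 µM dose, 40% or more inhibition averaged across four replicates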
CF NFkB conf: CF NF-kB inhibition confirmation, single concentration; shares compounds with CF NFkB inh; KKLEB CF airway cells, PAF-induced NF-kB-GFP fluorescence, overnight; inhibition, % at 5 µM; 1,300 compounds, 64% hits; AID 602472; in the data active means inhibition above about 40%;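 further: stimulus PAF is a Pseudomonas aeruginosa filtrate and not platelet activating factor; plate controls were DMSO wells with stimulus for no effect and unstimulated DMSO wells for full effect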
HIF-2a inh conf: confirmation of HIF-2a inhibitors; 786-0 RCC cells, HIF-2a luciferase reporter luminescence, overnight; AID 651580; shares compounds with HIF-2a block; 1,800 compounds, 56% hits; inhibition, % at 18.8 µM;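 active means mean inhibition across four replicates of at least 40 percent at the single tested concentration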
HIF-1a cs: counter-screen for HIF-2a inhibitors: HIF-1a inhibition in MiaPaCa-2 cells; shares compounds with HIF-2a block; MiaPaCa-2 HIF-1a luciferase reporter, desferoxamine, overnight; inhibition, % at 18.8 µM; 1,800 compounds, 72% hits;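 active means mean inhibition of the reporter signal across four replicates at the single tested dose of 50% or more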
Starred values were filed as active, the others as inactive. This is a sample that favours compounds with a hit; in the whole collection about 2.8% have one here.

Screening O=C1C(Cc2cnc[nH]2)NC(=S)N1c1ccccc1 (stereo not given) returned Peg3 prom inh-1 -9.9, Shn3 3UTR inh 8.4, CF NFkB inh -1.7, HIF-2a block -6.2, MITF TRPM1 inh -20.8 and KKLEB tox 11.9.
Screening C=CCn1c(O)c(/C=N/N2CCCCC2c2cccnc2)c(=O)[nH]c1=S (stereo not given) returned Peg3 prom inh-1 12.9, Shn3 3UTR inh 18.0, CF NFkB inh 11.5, HIF-2a block 13.7, MITF TRPM1 inh 1.8 and KKLEB tox 2.6.
Screening CCOC(=O)c1cnc(SCc2ccc(Cl)c(Cl)c2)nc1N1CC1 returned Peg3 prom inh-1 31.0, Shn3 3UTR inh 31.2, CF NFkB inh 66.6*, HIF-2a block -11.8, MITF TRPM1 inh 33.8, KKLEB tox -40.6 and CF NFkB conf 38.3.
Screening C=Cc1cc(OC)c2c(c1)c(=O)oc1c2cc(OC)c2c(O)ccc(C3OC(C)C(O)C(C)(O)C3O)c21 (stereo not given) returned Peg3 prom inh-1 105.6*, Shn3 3UTR inh 11.8, CF NFkB inh 79.2*, HIF-2a block 52.4*, MITF TRPM1 inh 77.6*, KKLEB tox -24.6 and Peg3 prom inh-2 98.4*.
COc1cccc(C2CC3C(=O)C=CC2N3Cc2ccccc2)c1 (stereo not given) was read as Peg3 prom inh-1 68.2*, Shn3 3UTR inh 24.8, CF NFkB inh 16.7, HIF-2a block 47.9*, MITF TRPM1 inh 22.9, KKLEB tox -0.4, Peg3 prom inh-2 70.6*, HIF-2a inh conf 57.3* and HIF-1a cs 47.0.
For C[C@@H]([C@@H](O)c1ccccc1)N(C)C(=O)Cc1ccccc1 the results were Peg3 prom inh-1 3.2, Shn3 3UTR inh 1.8, CF NFkB inh -19.3, HIF-2a block 13.4, MITF TRPM1 inh 3.7 and KKLEB tox 13.1.
For COc1ccc(/C=C/C(=O)c2c(O)n(CCC3=CCCCC3)c(=O)[nH]c2=O)cc1 the results were Peg3 prom inh-1 7.3, Shn3 3UTR inh -4.2, CF NFkB inh -17.6, HIF-2a block 52.7*, MITF TRPM1 inh -5.6, KKLEB tox 2.2, HIF-2a inh conf 32.5 and HIF-1a cs 64.7*.
CCOC(=O)[C@]12Cc3cc(C)ccc3[C@H]1N(Cc1ccccc1)C(=O)c1cc(OC)ccc12 was read as HIF-2a block 22.9.
For CCN(CCCl)c1cc(CN(C)C)cc(NC(=O)c2ccc(C(=O)Nc3cc(CN(C)C)cc(N(CC)CCCl)c3)cc2)c1 the results were Peg3 prom inh-1 101.5*, Shn3 3UTR inh 96.2*, CF NFkB inh 79.7*, HIF-2a block 70.0*, MITF TRPM1 inh 98.0*, KKLEB tox -88.9* and Peg3 prom inh-2 99.3*.
Screening Cc1ccc(S(=O)(=O)c2nc(-c3ccccc3Cl)oc2N(C)C2CCN(C)CC2)cc1 returned Peg3 prom inh-1 63.9*, Shn3 3UTR inh -11.6, CF NFkB inh 40.8, HIF-2a block -25.6, KKLEB tox -20.3 and Peg3 prom inh-2 78.2*.
For N#Cc1c(Br)n(C2OC(CO)C(O)C2O)c2ncnc(N)c12 (stereo not given) the results were Peg3 prom inh-1 61.1*, Shn3 3UTR inh 35.3, CF NFkB inh 73.0*, HIF-2a block -13.4, MITF TRPM1 inh 36.1, KKLEB tox -23.7 and CF NFkB conf 84.0*.
Screening C[C@H](NC(=O)N1C[C@H]2C[C@@H](C1)c1cccc(=O)n1C2)C(=O)Nc1ccccc1F returned Peg3 prom inh-1 6.0, Shn3 3UTR inh 8.5, CF NFkB inh 12.7, HIF-2a block 5.1, MITF TRPM1 inh -3.2 and KKLEB tox 5.0.
`COc1cc(C2c3cc4c(c(O)c3CC3COC(=O)C32)OCO4)cc(OC)c1OC` (stereo not given) gave Peg3 prom inh-1 -19.4, Shn3 3UTR inh -1.0, CF NFkB inh 50.6*, HIF-2a block 19.6, MITF TRPM1 inh 41.4, KKLEB tox -10.9 and CF NFkB conf 90.2*.
For CCN1CCN(CC(c2ccccc2)c2ccccc2)CC1 the results were Peg3 prom inh-1 16.0, Shn3 3UTR inh -4.4, CF NFkB inh -16.9, HIF-2a block 10.5, MITF TRPM1 inh -2.7 and KKLEB tox 18.8.
`O=C(NN=Cc1ccc(N(CCCl)CCCl)cc1)c1cccnc1` gave Peg3 prom inh-1 -21.9, Shn3 3UTR inh -33.2, CF NFkB inh 11.5, HIF-2a block -31.9, MITF TRPM1 inh -2.5 and KKLEB tox -10.1.
NC(=Nc1ccccc1)NN=Cc1c[nH]c2ccccc12 was read as Peg3 prom inh-1 33.0, Shn3 3UTR inh 42.3, CF NFkB inh 66.9*, HIF-2a block -14.1, MITF TRPM1 inh 88.3*, KKLEB tox -44.7 and CF NFkB conf 55.1*.
Screening COC(=O)C1=C(c2cccc(OCc3ccccc3)c2)C[C@@H]2CC[C@H]1N2C(=O)NCc1cc(C)oc1C(F)(F)F returned Peg3 prom inh-1 22.6, Shn3 3UTR inh 13.9, CF NFkB inh -22.2, HIF-2a block 16.2, MITF TRPM1 inh 9.1 and KKLEB tox 11.3.
For CO[C@H]1C=CCCC=CC(=O)O[C@H]([C@H](C)C(=O)CCCC2CC(=O)NC(=O)C2)C(C)=C[C@@H](C)[C@@H]1O the results were HIF-2a block 37.1.
For COc1ccc(C(c2nnnn2C2CCCC2)N2CCC3(CC2)C(=O)NCN3c2ccccc2)cc1 (stereo not given) the results were Peg3 prom inh-1 16.9, Shn3 3UTR inh -0.8, CF NFkB inh 3.8, HIF-2a block 8.7 and KKLEB tox -4.5.
O=c1[nH]c2ccccc2n1C1CCN(C(CCc2ccccc2)c2nnnn2Cc2ccccc2)CC1 (stereo not given) was read as Peg3 prom inh-1 97.4*, Shn3 3UTR inh 84.5*, CF NFkB inh 83.5*, HIF-2a block 66.6*, KKLEB tox -82.1*, HIF-2a inh conf -20.3 and HIF-1a cs 105.3*.
Screening COc1ccc(C(CNC(=O)Cc2ccc(Cl)c(Cl)c2)N2CCCCC2)cc1 (stereo not given) returned Peg3 prom inh-1 5.8, Shn3 3UTR inh -4.4, CF NFkB inh -5.2, HIF-2a block 18.6, MITF TRPM1 inh -16.3 and KKLEB tox -6.4.
`O=C(c1ccccc1)C(CN1CCCC1)c1ccccc1` (stereo not given) gave Peg3 prom inh-1 104.5*, Shn3 3UTR inh inconclusive, CF NFkB inh 68.5*, HIF-2a block 89.0*, KKLEB tox -50.0, HIF-2a inh conf 30.9 and HIF-1a cs 78.8*.
